Source: PubChem BioAssay AID2314 (National Center for Advancing Translational Sciences (NCATS), 2010)
Among all 300,000 compounds or so, about 37,000 (12%) were called active. No stated cut-off is given here; in the data, active means max response mostly above about 13% (no sharp cut-off); inactive means mostly below about 14%. The full list was thinned out, with actives kept by preference.

Experiment: Cycloheximide Counterscreen for Small Molecule Inhibitors of Shiga Toxin; further: read at 38.3 µM for the half of the compounds with a filed dose; 0% is about no effect
Settings: cell reporter, cycloheximide protein synthesis inhibition counterscreen; hits give high values

| SMILES | max response |
| --- | --- |
| COc1ccc(OC)c(C(=O)c2coc3ccc(OC)cc23)c1 | -2.15% (inactive) |
| CCOc1ccc(-c2noc(CCC(=O)NC3CCCC3)n2)cc1OC | -5.32% (inactive) |
| Cc1ccccc1Nc1nc(N)nc(CSc2nnc3ccccn23)n1 | 13.9% (active) |
| COc1ccc(NC(=O)c2c(C)oc3c2CCCC3)cc1 | 23.1% (active) |
| CC(=O)Nc1cccc([N+](=O)[O-])c1 | 5.16% (inactive) |
| Cc1nn(-c2ccccc2)c(Cl)c1/C=C/C(=O)c1ccc(O)cc1 | 17% (active) |
| COc1ccc(N(CC(=O)NC(C)(C)C)C(=O)c2ccco2)cc1 | 1.33% (inactive) |
| COc1ccc(OC)c(NC(=O)c2ccc3c(c2)CCN3S(C)(=O)=O)c1 | -0.802% (inactive) |
| O=C(COc1ccc([N+](=O)[O-])cc1)Nc1cccc(C(=O)Nc2ccccc2C(=O)O)c1 | -6.64% (inactive) |
| COc1ccc(C(=O)Nc2ccc(C(=O)NCC3CCCO3)cc2)c(OC)c1OC (stereo unspecified) | -0.955% (inactive) |
| COc1ccc(C)cc1NC(=O)CSc1ccc(Cl)cc1 | 2.38% (inactive) |
| Cc1cccc(NC(=S)Nc2ccc(Br)cc2)c1 | 18.4% (inactive) |
| O=C(CNC(=O)COc1ccccc1)NCCc1ccccn1 | 5.88% (inactive) |
| O=C(CS(=O)(=O)c1cn(Cc2ccc(Cl)cc2)c2ccccc12)N1CCOCC1 | -4.25% (inactive) |
| COc1cccc(C(=O)Nc2nnc(S(=O)(=O)N3CCOCC3)s2)c1 | -4.33% (inactive) |
| CC(=O)c1cccc(NC(=O)[C@@H](NC(N)=O)C(C)C)c1 | -2.8% (inactive) |
| Cc1cccc(C(=O)NCCCN(C)CCCNC(=O)c2cccc(C)c2)c1 | -0.372% (inactive) |
| O=C(NCC(=O)N1CCN(c2ccccc2F)CC1)c1cccs1 | 23.4% (active) |
| COc1cccc(C(O)Cc2nc3ccccc3n2C)c1OC (stereo unspecified) | 20.6% (active) |
| O=C(Nc1cccnc1)c1cc2cc(Br)ccc2oc1=O | -1.47% (inactive) |
| CC(C)C[C@H](NC(=O)N1CCn2c1nc1ccccc12)C(=O)NC1CC1 | -12.6% (inactive) |
| CCC1Sc2ccc(S(=O)(=O)CCC(=O)NCc3cccs3)cc2NC1=O (stereo unspecified) | 15.6% (inactive) |
| O=C(COC(=O)c1ccc(Cl)nc1)NCc1cccs1 | -2.61% (inactive) |
| COc1ccc(C)cc1NC(=O)CN(C)S(=O)(=O)c1ccc2c(c1)n(C)c(=O)c(=O)n2C | 0.886% (inactive) |
| CCOc1ccc(Nc2oc(Cc3ccccc3)nc2C#N)cc1 | 31.6% (active) |
| COc1ccccc1N1CCN(C(=O)c2cc(=O)c3cc(C)ccc3o2)CC1 | -2.83% (inactive) |

| SMILES | max response |
| --- | --- |
| C=CCn1c(C2CC(=O)N(c3ccc(C)cc3)C2)nc2ccccc21 (stereo unspecified) | -5.17% (inactive) |
| CCOc1ccc(CC(=O)Nc2ccc(S(=O)(=O)Nc3cc(C)on3)cc2)cc1OCC | -4.07% (inactive) |
| Cc1cc(-c2nnc(SCC(=O)Nc3ccc(F)cc3)n2N)n[nH]1 | 0.984% (inactive) |
| O=C(Nc1nc2ccccc2s1)c1ccc2c(c1)OCO2 | 16.2% (active) |
| CC(C)CCC(C)NC(=O)c1ccc2nccnc2c1 (stereo unspecified) | 53.8% (active) |
| COc1cccc(OCC(=O)NNC(=O)c2cnccn2)c1 | -1.98% (inactive) |
| O=C1CCN(CCCc2ccccc2)CCN1CCO | -4.59% (inactive) |
| Cc1ccc(Nc2nc(CSc3nnc(-c4ccncc4)n3-c3ccccc3C)cs2)cc1 | 6.52% (inactive) |
| Cc1nc(C)c(C(=O)Nc2ccc(C)c(F)c2)o1 | 5.75% (inactive) |
| CCCCSc1nc2ccccc2[nH]1 | 30.4% (active) |
| Cc1ccc(CS(=O)(=O)CCC(=O)NCc2ccc(F)cc2)cc1 | -2.44% (inactive) |
| Cc1ccc(F)c(NC(=O)CCc2ccccc2)c1 | 33% (active) |
| COc1ccc(C2=Nc3cc(C)ccc3OC2)cc1 | 33.1% (active) |
| O=C(CC1CCCCC1)NCc1ccco1 | -1.2% (inactive) |
| CCOC(=O)C1=C(CN2CCc3ccccc32)NC(=O)NC1c1ccc(Cl)cc1 (stereo unspecified) | 15.3% (inactive) |
| NS(=O)(=O)c1ccc(N=Nc2c(O)[nH]c3ccc(Br)cc23)cc1 | -3.08% (inactive) |
| Cc1cc(N/C=C\C(=O)c2ccc(Cl)c(Cl)c2)no1 | 11.9% (active) |
| O=c1ccc(-c2ccc(S(=O)(=O)Nc3ccccc3)o2)n[nH]1 | -12.6% (inactive) |
| CC(C)(C)c1ccc(CCC2OCC(CN3CCOCC3)O2)cc1 (stereo unspecified) | 16.4% (inactive) |
| O=C1C[C@@H](c2ccc3ccccc3c2)N1S(=O)(=O)c1ccccc1[N+](=O)[O-] | -1.77% (inactive) |
| CCCc1cc(=O)n2[nH]c(C)c(-c3ccc(Cl)cc3)c2n1 | -2.56% (inactive) |
| Cc1ccc(NS(=O)(=O)c2cc3c(cc2C)NC(=O)CO3)cc1 | -3.17% (inactive) |
| CC(C)c1c(C(=O)N/N=C/c2ccc(-c3ccccc3)cc2)nnn1-c1nonc1N | -10.6% (inactive) |
| O=C(Cc1ccc([N+](=O)[O-])cc1)Nc1ccc(C(=O)N2CCOCC2)cc1 | -1.78% (inactive) |
| Cc1cc2c(cc1C)N(Cc1ccccc1)C1=NCCCN12 | -2.27% (inactive) |
| CCOc1ccc(S(=O)(=O)NCCCn2ccnc2)cc1NC(C)=O | -3.29% (inactive) |

| SMILES | max response |
| --- | --- |
| COc1cc([C@H](Cc2ccccc2)NC(C)=O)oc(=O)c1 | -1.33% (inactive) |
| Nc1ccccc1Sc1ccc(C(F)(F)F)cc1[N+](=O)[O-] | -0.845% (inactive) |
| O=C(CC(n1cncn1)C(Cl)(Cl)Cl)c1ccc([N+](=O)[O-])cc1 (stereo unspecified) | -2.22% (inactive) |
| CCN(CCn1cccn1)Cc1nc(-c2ccc(C(=O)OC)cc2)no1 | -4.94% (inactive) |
| Cc1cccc(-n2c(C)cc(/C=N/NC(N)=S)c2C)c1 | 9.86% (inactive) |
| Cc1ccc(C(=O)NNc2ncnc3ccccc23)cc1 | 37.5% (active) |
| CCOC(=O)c1c(NC(=O)C2CCN(S(=O)(=O)c3ccc(Cl)cc3)CC2)sc2c1CCCC2 | 25.4% (active) |
| O=C(CC1CCCCC1)NCc1ccc(F)cc1 | 24.8% (active) |
| CCn1cc(C(=O)N2CC(C)CC(C)C2)c(=O)c2cc(S(=O)(=O)N3CCCC3)ccc21 (stereo unspecified) | -2.89% (inactive) |
| O=S(=O)(NCc1cccnc1)c1ccc(Br)s1 | -6.09% (inactive) |
| O=C1Oc2ccccc2C(=O)/C1=C/c1ccccc1O | 12.4% (inactive) |
| Clc1ccc(-c2cc(C3CCNCC3)[nH]n2)c(Cl)c1 | 9.48% (inactive) |
| CC1Cc2ccccc2N1C(=O)c1cc2sccc2n1Cc1ccccc1 (stereo unspecified) | 10.4% (inactive) |
| Cc1ccc(NC(=O)c2ccccn2)cc1S(=O)(=O)N1CCOCC1 | 2.74% (inactive) |
| COc1ccccc1N1CCN(c2ncnc3sc(C)c(-c4ccccc4)c23)CC1 | 23.3% (inactive) |
| COc1ccc(CC(=O)Nc2ccc(-c3nnc(-c4ccccc4)o3)cc2)cc1 | 10.6% (active) |
| COc1cc(/C=C/C(=O)OCC(=O)N2CCOCC2)ccc1OCC#N | -1.28% (inactive) |
| COC(=O)c1c(C)oc(C)c1S(=O)(=O)NCc1ccc(Cl)cc1 | -1.57% (inactive) |
| C/C(N)=C(/C#N)C(=O)COC(=O)c1cc(-c2ccccc2)nc2ccc(Br)cc12 | -2.32% (inactive) |
| FC(F)(F)c1nnc2sc(-c3ccco3)nn12 | -1.25% (inactive) |
| Cc1ccc(CN(CC(=O)NC2CCCCC2)C(=O)c2csnn2)cc1 | -2.39% (inactive) |
| C/C(=N\NC(=O)CC(C)C)c1c(C(F)(F)F)[nH]n(-c2nc3ccccc3s2)c1=O | 35.6% (active) |
| COc1ccc(C(=O)NNS(=O)(=O)c2ccc(C)cc2)cc1 | -1.39% (inactive) |
| CCCCC(CC)CNCc1cccn1CCN1CCOCC1 (stereo unspecified) | -0.53% (inactive) |
| Nc1ccccc1SC(C[N+](=O)[O-])c1ccccc1 (stereo unspecified) | 58.7% (active) |
| O=C(NCc1ccccn1)c1ccc2nc(-c3ccco3)c(-c3ccco3)nc2c1 | 0.719% (inactive) |

| SMILES | max response |
| --- | --- |
| CCc1ccc(C2N3CC4([N+](=O)[O-])CN2CC([N+](=O)[O-])(C3)C4(C)C)cc1 (stereo unspecified) | -2.16% (inactive) |
| O=C(COC(=O)c1ccccc1C(=O)c1ccccc1)c1ccco1 | 8.15% (inactive) |
| Brc1ccc(-c2csc(N/N=C/c3cccnc3)n2)cc1 | 19.4% (active) |
| CC(=O)Nc1ccc(S(=O)(=O)Oc2ccc(Br)cc2C(=S)N2CCOCC2)cc1 | -3.27% (inactive) |
| Cc1ccc(-n2c(C)cc(/C=C(\C#N)C(=O)NCC3CCCO3)c2C)cc1 (stereo unspecified) | 50.5% (active) |
| COc1cc(/C=C2\C(=N)N3N=C(CC(=O)N4CCOCC4)SC3=NC2=O)cc(OC)c1OC | -8.71% (inactive) |
| Cc1cccc(C(=O)Nc2ccccc2-c2nnn(CC(=O)Nc3ccc4c(c3)OCCO4)n2)c1 | -4.9% (inactive) |
| COc1ccc(NS(=O)(=O)c2ccc(Oc3c(C#N)cccc3C#N)cc2)cc1 | 5.34% (inactive) |
| COC(=O)c1ccc(NC(=O)CSc2nnc(CNc3ccc(OC)cc3)n2C)cc1 | 15.4% (active) |
| COc1ccc(/C=N/n2nnnc2N)cc1OC | 1.75% (inactive) |
| Cc1nc2ccc(S(=O)(=O)NC(C(=O)N3CCCCCC3)C(C)C)cc2s1 (stereo unspecified) | -2.97% (inactive) |
| O=C(NCc1cccnc1)c1nc(-c2cccs2)no1 | 13.1% (inactive) |
| COC(=O)c1ccccc1N=Nc1c(C)[nH][nH]c1=O | -1.54% (inactive) |
| Cc1cccc(C)c1Nc1nnc(SCC(=O)Nc2sccc2C#N)s1 | -1.09% (inactive) |
| Cc1ccc(CNC(=O)c2c(-c3ccccc3)noc2C)cc1 | -2.32% (inactive) |
| CCCc1nc2ccccc2c(=O)n1/N=C/c1ccc(O)c(O)c1 | -1.03% (inactive) |
| CN(C)c1nnnn1-c1ccc(Cl)cc1 | -4.44% (inactive) |
| COc1cccc(CNS(=O)(=O)c2ccc3c(c2)N(C(C)=O)CCS3)c1 | 3.83% (inactive) |
| O=[N+]([O-])c1ccc2c(c1)C(O)n1nc(-c3ccccc3)nc1S2 (stereo unspecified) | -1.52% (inactive) |
| COc1ccccc1C(=O)OCC(=O)NCCNC(=O)COC(=O)c1ccccc1OC | -1.55% (inactive) |
| COc1ccc(CCNC(=O)CCNS(=O)(=O)c2cc(Br)cnc2N)cc1OC | 13.2% (inactive) |
| COC(=O)c1ccc(CSc2ccccc2C)o1 | -1.75% (inactive) |
| COCCNc1nc(N)c([N+](=O)[O-])c(N2CCCCCC2)n1 | 3.03% (inactive) |
